Sampled rows, rich in hits. Any-hit rate of the full collection: about 2.3%.
ERp5 inh: inhibitors of ERp5-driven insulin aggregation, primary screen, biochemical, turbidity, absorbance 650 nm, single point; Protein disulfide-isomerase A6 (Homo sapiens), Q15084; 90 min; inhibition, % at 9.99 µM; 350,000 compounds, 0.05% hits;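 active = mean replicate inhibition above about 25%, with every replicate also reaching it, limit read from the data, passing the limit was not always enough; inconclusive = only one of those two criteria met; inactive = neither criterion met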
SIRT5 block: SIRT5 desuccinylase inhibitors, primary screen, biochemical, fluorescence imaging, single point, set 5. AID 652115, 2013. inhibition, % at 15 µM. Purified SirT5, succinyl-peptide AMC, trypsin-coupled fluorescence. 330,000 compounds, 1.1% hits; in the data active = inhibition above about 15%; inconclusive = no clear call, values can overlap the other calls
Target sequence (Q9NXA8 whole entry, looked up): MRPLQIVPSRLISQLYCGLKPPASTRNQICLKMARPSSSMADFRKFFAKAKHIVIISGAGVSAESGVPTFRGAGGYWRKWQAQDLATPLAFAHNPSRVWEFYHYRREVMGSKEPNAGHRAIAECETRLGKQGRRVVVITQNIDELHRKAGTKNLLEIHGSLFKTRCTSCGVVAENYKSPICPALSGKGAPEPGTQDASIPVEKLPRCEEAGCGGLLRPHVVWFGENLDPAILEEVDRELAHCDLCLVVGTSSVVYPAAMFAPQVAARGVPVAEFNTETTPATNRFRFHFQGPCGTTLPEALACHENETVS
Rtt109 Vps75: inhibitors of C. albicans Rtt109/Vps75 HAT, primary screen, biochemical, ThioGlo CoA-SH fluorescence, plate reader | Histone acetyltransferase RTT109 (Candida albicans (strain SC5314 / ATCC MYA-2876)), … | purified Rtt109/Vps75, 4 h | inhibition, % at 34.9 µM | 330,000 compounds, 0.16% hits | AID 540336, 2011;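 active = inhibition of at least 50% in every replicate; inconclusive = best replicate reaches 50% inhibition but some replicates fall short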
Target sequence (Q5AAJ8 whole entry, looked up): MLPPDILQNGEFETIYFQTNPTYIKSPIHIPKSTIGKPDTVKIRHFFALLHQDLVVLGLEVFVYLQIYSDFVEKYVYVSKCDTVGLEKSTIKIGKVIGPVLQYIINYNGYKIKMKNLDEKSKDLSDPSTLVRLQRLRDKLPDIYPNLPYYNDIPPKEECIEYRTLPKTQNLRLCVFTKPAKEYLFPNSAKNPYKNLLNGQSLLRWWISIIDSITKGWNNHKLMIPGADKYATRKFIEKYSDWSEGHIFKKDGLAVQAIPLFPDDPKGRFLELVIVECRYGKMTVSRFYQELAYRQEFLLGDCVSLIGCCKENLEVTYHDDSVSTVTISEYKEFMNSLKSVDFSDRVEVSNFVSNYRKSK
DENV2 CPE: inhibitors of DENV2 cytopathic effect, primary screen, cell-based, plate reader, single concentration; CPE inhibition, % at 9.99 µM; DENV2-infected cells, cytopathic effect rescue; 350,000 compounds, 1.7% hits; in the data active = CPE inhibition above about 20%, passing the limit was not always enough; inconclusive = no clear call, values can overlap the other calls; tested in BHK-21 cells;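 also: 0% = median of neutral control wells and 100% = median of positive control wells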
PDI turbidity: inhibitors of human PDI, primary screen, biochemical, turbidity, single point, plate reader; PDI insulin aggregation turbidity, A650, 90 min; Protein disulfide-isomerase (Homo sapiens), P07237; inhibition, % at 10 µM; 350,000 compounds, 0.052% hits;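 active = mean inhibition across replicates of 30% or more, whatever share of single replicates reach that level; inconclusive = mean inhibition below 30% while every single replicate reaches 30%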
* hit, by the source's call; ? = inconclusive; · = no result given.

SMILES	ERp5 inh	SIRT5 block	Rtt109 Vps75	DENV2 CPE	PDI turbidity
CC1Cc2cc(S(=O)(=O)N3CCC(C(=O)N(C)Cc4ccco4)CC3)ccc2N1C(=O)C1CCC1 (configuration not stated)	5.2	2.0	50.2*	-2.0	-3.9
CN(CC(=O)Nc1cccc(F)c1)C(=O)c1ccccc1CCc1ccccc1	-2.8	0.8	-12.8	69.2*	2.5
CCCN1[C@H](C(=O)NCC)[C@@H](CO)[C@@H]2Cn3c(ccc(-c4ccc(C(=O)N(C)C)cc4)c3=O)[C@@H]21	3.2	-0.1	·	-2.2	·
C[C@@H]1CN([C@H](C)CO)C(=O)c2cc(NC(=O)Nc3ccc(F)cc3)ccc2O[C@H]1CN(C)Cc1ccncc1	-0.3	-1.0	·	36.9*	·
COc1cc([C@H]2Oc3c(OC)cc(CCCO[C@@H]4O[C@H](CO)[C@@H](O)[C@H](O)[C@H]4O)cc3[C@@H]2CO)ccc1O	4.3	24.7*	2.9	-11.4	·
COc1cc(CN2CC3(CCN(C(=O)c4cccnc4)CC3)c3c([nH]c4cc(OC)ccc34)[C@@H]2CO)cc(OC)c1	1.9	4.9	·	?	·
Cc1ccc(S(=O)(=O)Nc2ccc3c(c2)C(=O)N([C@@H](C)CO)C[C@@H](C)[C@@H](CN(C)C(=O)NC(C)C)OCCCC[C@@H](C)O3)cc1	6.6	2.9	·	0.0	·
COc1ccc(S(=O)(=O)N(C)C[C@@H]2OCCCC[C@H](C)Oc3ccc(NS(=O)(=O)c4ccc(F)cc4)cc3C(=O)N([C@@H](C)CO)C[C@H]2C)cc1	-1.3	17.4*	·	-6.2	·
COCC(=O)Nc1ccc2c(c1)C(=O)N(C)[C@H]1CC[C@@H](CC(=O)NCC(F)(F)F)O[C@@H]1CO2	4.4	-1.8	·	14.8	·
CCNc1nc(C#N)nc2c1ncn2-c1cc(F)cc(F)c1	2.8	24.6*	3.6	-7.4	-3.7
COc1ccccc1/C=C/c1nc(S(=O)(=O)c2ccccc2)c(N2CCC(C(N)=O)CC2)o1	-0.2	16.6*	11.7	-1.7	6.2
CCCCN(C)CCNC(=O)c1ccc(Cn2c(=S)[nH]c3ccc(Br)cc3c2=O)cc1	3.5	49.3*	-4.8	-2.5	4.3
OC(COC(c1ccc(Cl)cc1)c1ccc(Cl)cc1)CN1CCN(c2ccccn2)CC1 (configuration not stated)	9.0	-2.5	27.8	45.1*	-9.0
COc1ccc(C(=O)c2[nH]c(N)c(C(=O)NCCc3c[nH]c4ccccc34)c2-c2c(F)cccc2Cl)cc1	0.1	-1.8	·	66.8*	·
CC1CCN(S(=O)(=O)c2ccc3c(c2)CC(C)N3C(=O)C2CCC2)CC1 (configuration not stated)	3.2	-0.2	10.6	-1.0	4.7
COc1ccc(C2CC(=O)c3c(O)cc(O)cc3O2)cc1O (configuration not stated)	2.9	2.7	-11.8	23.5*	·
CCCC(=O)Nc1ccc2c(c1)C(=O)N(C)[C@@H]1CC[C@@H](CC(=O)OC)O[C@@H]1CO2	·	·	·	0.1	·
COc1cccc(C#Cc2ccc([C@@H]3[C@H]4CN(C(=O)Cc5cccnc5)CC(=O)N4[C@H]3CO)cc2)c1	3.1	1.2	·	1.4	·
C[C@H]1CCCCO[C@H](CN(C)C(=O)CCCN(C)C)[C@@H](C)CN([C@@H](C)CO)C(=O)c2cc(NC(=O)Nc3cccc4ccccc34)ccc2O1	-0.4	0.3	·	15.8	·
COc1ccc2c3c([nH]c2c1)[C@H](CO)N(C(=O)C1CC1)CC31CN(C(=O)NC(C)C)C1	3.8	1.7	·	29.7*	·
CCCC(=O)Nc1ccc2c(c1)C(=O)N(C)C[C@H](OC)[C@@H](C)CN(Cc1ccc(-c3ccccn3)cc1)[C@@H](C)CO2	5.5	·	·	12.7	·
C[C@H](CO)N1C[C@H](C)[C@H](CN(C)Cc2ccncc2)Oc2ccc(NC(=O)CCCCCC(=O)Nc3ccccc3N)cc2C1=O	17.9	·	·	-7.3	·
Cc1noc(C)c1NC(=O)N(C)C[C@@H]1Oc2ccc(NC(=O)NC3CCCCC3)cc2CC(=O)N([C@@H](C)CO)C[C@H]1C	-0.3	-4.1	·	23.7*	·
COc1cc(-c2cnc3c(NC=O)cc(-c4cccc(C(F)(F)F)c4)cn23)cc(OC)c1OC	9.5	·	·	12.6	-1.0
CC(C)c1ccc(Nc2ccc(C(=O)O)cc2[N+](=O)[O-])cc1	0.4	30.4*	14.5	10.1	-24.1
SMILES	ERp5 inh	SIRT5 block	Rtt109 Vps75	DENV2 CPE	PDI turbidity
C[C@@H]1CCCCO[C@@H](CN(C)C(=O)NC2CCCCC2)[C@H](C)CN([C@@H](C)CO)C(=O)c2cc(NC(=O)CCCCCC(=O)Nc3ccccc3N)ccc2O1	2.0	4.1	·	-3.5	·
O=C1CC(c2ccccc2)Oc2cc(O)cc(O)c21 (configuration not stated)	-5.9	1.4	2.1	69.9*	·
O=C(c1ccncc1)N1CC2(C1)[C@H](c1ccccc1)[C@H](CO)N2CC1CCCC1	3.4	2.6	·	-2.6	·
CCSC1=C(C#N)C(c2ccc(C)s2)CC(=O)N1 (configuration not stated)	-1.4	15.7*	-4.4	1.9	7.5
C[C@@H]1CCCCO[C@H](CN(C)C(=O)Nc2ccc(C(F)(F)F)cc2)[C@@H](C)CN([C@H](C)CO)C(=O)c2cc(NC(=O)C3CCCCC3)ccc2O1	5.5	1.4	·	0.5	·
C[C@H]1CCCCO[C@@H](CN(C)C(=O)Nc2ccc3c(c2)OCO3)[C@@H](C)CN([C@@H](C)CO)C(=O)c2cc(NC(=O)NC3CCCCC3)ccc2O1	·	·	·	48.1*	·
N#C[C@@H]1[C@@H](c2ccc(-c3ccc(F)cc3)cc2)[C@H](CO)N1c1nc(-c2ccccc2)cs1	10.8	0.8	·	60.9*	·
O=C1C=C(c2cccc(Cl)c2)C[C@@H](c2ccc(Cl)cc2)C1	3.0	-5.8	7.0	0.5	8.9
CCCCCC(=O)N1C[C@@H](O)[C@H](n2cc(C3CC3)nn2)C[C@@H]1c1ccccc1	-7.1	·	·	-6.9	-6.2
CC(C)(C)OC(=O)CNC(=O)c1[nH]cnc1C(=O)N[C@@H](Cc1ccccc1)C(=O)OC(C)(C)C	0.2	3.3	5.3	54.0*	3.8
CC(O)(C(=O)c1ccccc1)c1ccccc1 (configuration not stated)	-3.6	·	·	9.9	·
COc1ccc(S(=O)(=O)N(C)C[C@@H]2Oc3ccc(NC(=O)CCC(F)(F)F)cc3CC(=O)N([C@@H](C)CO)C[C@H]2C)cc1	-1.2	1.2	·	25.4*	·
C[C@@H]1CN([C@H](C)CO)C(=O)c2cc(NS(=O)(=O)c3ccccc3)ccc2O[C@@H]1CN(C)C(=O)Nc1ccc(F)cc1	-3.7	-6.4	·	6.2	·
CCC(=O)N1CC2(CCN(Cc3cncnc3)CC2)c2c([nH]c3cc(OC)ccc23)[C@H]1CO	-3.1	·	·	-1.5	·
COc1ccccc1-c1cc(C(=O)NC(C)c2ccccc2)no1 (configuration not stated)	·	·	-2.6	·	-2.9
COCC(=O)N1CCC2(CC1)CN(C(=O)Nc1ccccc1F)[C@H](CO)c1[nH]c3cc(OC)ccc3c12	-1.0	3.2	·	25.0*	·
CCCCCCCCN1C(=O)[C@H](CC(=O)NCc2cccc3ccccc23)C[C@@]2(C(=O)OCC)CCC=C12	-2.8	15.6*	·	6.5	·
Cc1ccc(C)c(S(=O)(=O)N2CCN(C(=O)c3ccc(N4CCCC4)c([N+](=O)[O-])c3)CC2)c1	10.6	-0.7	6.2	-1.8	3.4
